Test results as given in PubChem BioAssay (EPA / NIEHS).
Activity calls are given as the source filed them. The calls were made as follows: active = hit-call score of the fitted dose curve at least 0.9, where 1 is the maximum; inconclusive = response in the unintended direction; inactive = score below 0.9.

Biological target: Androgen Receptor/SRC-1 Co-activator, AR (gene 367) (UniProt P10275)
Assay: OT_AR_ARSRC1_0960: Odyssey Thera (OT) 16-hour HEK293T Protein-Complementation Assay for Androgen Receptor/SRC-1 Co-activator (AID 2283353);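 also: actives raise the signal above DMSO so potency reflects increased AR and SRC-1 complex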
Description: OT_AR_ARSRC1_0960 is a cell-based, single-readout assay that uses HEK293T, a human kidney cell line, with measurements taken at 16 hours after chemical dosing in a 384-well plate.OT_AR_ARSRC1_0960 is one of one assay component(s) measured or calculated from the OT_AR_ARSRC1_0960 assay. It is designed to make measurements of protein fragment complementation, a form of binding reporter, as detected with fluorescence intensity signals by Protein-fragment Complementation technology.Data from the assay component OT_AR_ARSRC1_0960 was analyzed into 1 assay endpoint. This assay endpoint, OT_AR_ARSRC1_0960, was analyzed in the positive analysis fitting direction relative to DMSO as the negative control and baseline of activity. Using a type of binding reporter, measures of receptor for gain-of-signal activity can be used to understand the binding at the pathway-level as they relate to the gene AR. Furthermore, this assay endpoint can be referred to as a primary readout, because the performed assay has only produced 1 assay endpoint. To generalize the intended target to other relatable targets, this assay endpoint is annotated to the nuclear receptor intended target family, where the subfamily is steroidal.
Protein-fragment complementation assay, or PCA, is a method for the identification and quantification of protein-protein interactions. In the PCA, the proteins of interest ("bait" and "prey") are each covalently linked to fragments of a third protein (e.g. DHFR, which acts as a "reporter"). Interaction between the bait and the prey proteins brings the fragments of the reporter protein in close proximity to allow them to form a functional reporter protein whose activity can be measured. The OT AR / SRC-1 assay assessed androgen receptor chemical interactions using a rapidly maturing, intensely fluorescent mutant of YFP known as Venus, rationally dissected into two separate fragments. […] Fusion constructs were transfected into HEK293T cells with a (Gly4Ser)2 linker between the AR/SRC-1 and YFP fragment genes to facilitate complementation when interacting proteins bring fragments into close proximity. The construct is stably expressed in HEK293T cells. […] Images were acquired on an Evotec Opera at 2 wavelengths (488 and 635nm), and the ratio of fluorescence in the nucleus relative to fluorescence in the cytoplasm (N/C Ratio) in the 488nm channel was calculated for a minimum of 400 cells per image. Both agonists and antagonists of the AR receptor induce nuclear translocation to varying degrees. […] The OT AR/SRC-1 assay was also run for 16 hours (see description for OT_AR_ARSRC1_0960).

Sequence of Androgen Receptor/SRC-1 Co-activator, AR (gene 367) (P10275 whole entry, looked up): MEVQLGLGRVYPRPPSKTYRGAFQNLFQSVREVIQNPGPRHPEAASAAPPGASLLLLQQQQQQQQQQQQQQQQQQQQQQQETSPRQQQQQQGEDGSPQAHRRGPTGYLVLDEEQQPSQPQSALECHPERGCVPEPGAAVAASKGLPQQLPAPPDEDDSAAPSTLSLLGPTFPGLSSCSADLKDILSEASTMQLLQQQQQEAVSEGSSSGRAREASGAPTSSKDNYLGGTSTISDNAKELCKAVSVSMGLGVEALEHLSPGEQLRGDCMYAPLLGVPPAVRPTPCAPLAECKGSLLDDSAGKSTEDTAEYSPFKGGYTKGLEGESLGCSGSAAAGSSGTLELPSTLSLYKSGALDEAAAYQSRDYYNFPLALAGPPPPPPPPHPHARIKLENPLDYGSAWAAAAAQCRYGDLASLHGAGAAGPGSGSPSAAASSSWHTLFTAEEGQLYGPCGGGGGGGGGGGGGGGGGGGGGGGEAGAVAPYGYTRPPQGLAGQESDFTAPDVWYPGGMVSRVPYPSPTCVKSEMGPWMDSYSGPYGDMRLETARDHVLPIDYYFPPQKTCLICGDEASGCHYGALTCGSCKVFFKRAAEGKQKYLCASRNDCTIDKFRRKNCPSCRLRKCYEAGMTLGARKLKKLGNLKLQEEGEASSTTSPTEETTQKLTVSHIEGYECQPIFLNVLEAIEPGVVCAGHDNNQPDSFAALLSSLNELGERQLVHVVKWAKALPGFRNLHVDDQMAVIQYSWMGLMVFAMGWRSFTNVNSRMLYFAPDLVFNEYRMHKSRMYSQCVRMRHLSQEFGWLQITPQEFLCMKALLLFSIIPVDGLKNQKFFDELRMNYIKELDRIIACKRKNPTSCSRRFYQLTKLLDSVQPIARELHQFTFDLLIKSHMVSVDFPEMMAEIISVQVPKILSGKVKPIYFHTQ

Row | Compound | AC50 | outcome
1 | O=C(CCCCCCCCc1cccnc1)N1CCC(C=C(c2ccccc2)c2ccccc2)CC1 | 27.5 µM (active) | 
2 | CCCCC(CC)COC(=O)c1ccc(C(=O)OCC(CC)CCCC)cc1 (configuration not stated) |  | inactive
3 | C1N2CN3CN1CN(C2)C3 |  | inactive
4 | CN(C)c1ccc(N=NS(=O)(=O)O)cc1 |  | inactive
5 | CCCN(C1CCN(C(=O)C2CCNCC2)CC1)[C@@H]1CCc2ccc(OC)cc2C1 |  | inactive
6 | CNS(=O)(=O)c1cc(C(=O)N2CCC(CCN3C4CCC3CC(n3c(C)nc5ccccc53)C4)(c3cccc(F)c3)CC2)c(Cl)cc1F (configuration not stated) | 31.9 µM (active) | 
7 | O=C(O)c1cccc(N(Cc2cccnc2)c2ccc(OC(F)F)c(OC(F)F)c2)c1 | 37.1 µM (active) | 
8 | CCNc1ccccc1 |  | inactive
9 | CCCCCCc1ccc(O)cc1O | 92.3 µM (active) | 
10 | CC1(C)C(=O)N(Br)C(=O)N1Br |  | inactive
11 | Cc1ccc(O)cc1 |  | inactive
12 | CCOc1cccc(-n2cc(C(=O)N3CCN(c4cc(C(=O)O)c5ccccc5c4)CC3)nc2-c2ccc(C)cc2)c1 | 23.9 µM (active) | 
13 | Fc1ccccc1[C@@H](F)COC1CCC(Nc2ncnc3[nH]ncc23)CC1 (some centres not stated) | 33.2 µM (active) | 
14 | Cc1ccc(N)cc1O |  | inactive
15 | Nc1nc2ncc(CNc3ccc(C(=O)N[C@@H](CCC(=O)O)C(=O)O)cc3)nc2c(=O)[nH]1 |  | inactive
16 | CC(C)=CCCC(C)CCO (configuration not stated) |  | inactive
17 | Oc1ccc2c(c1)-c1ccccc1C2 | 35.1 µM (active) | 
